Source: PubChem BioAssay (NCI)
This is part of a sample that, as a whole, favours compounds with a hit. Of some 79,000 tested, about 15% had one in any assay. Calls of active or inactive are those of the source. No stated cut-off is given here; in the data, active means growth inhibition above about 70%; inactive means the rest.

Tests used:
[1] = NCI Yeast Anticancer Drug Screen. Data for the wt1 strain (AID 149);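 further: 0% = growth of vehicle-treated wt1 cultures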; conditions: S. cerevisiae wt1 strain (SPY 50644) growth inhibition, hits give high values
Summary of the method: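 Compounds are added to wt1 yeast cultures. Growth is then measured. Inhibition is expressed relative to vehicle-treated controls.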

[2] = NCI Yeast Anticancer Drug Screen. Data for the rad50EPP+ strain (AID 151);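 further: 0% = growth of vehicle-treated control cultures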; conditions: S. cerevisiae rad50 mutant strain, hits give high values
Summary of the method: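 Compounds were applied to the rad50EPP+ yeast strain, which bears a defined DNA repair alteration, and growth inhibition was determined relative to vehicle-treated cultures.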

[3] = NCI Yeast Anticancer Drug Screen. Data for the mgt1 strain (AID 153); conditions: S. cerevisiae mgt1 mutant growth inhibition, hits give high values
Summary of the method: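 Strain: mgt1 yeast, one of a set carrying defined DNA damage repair or cell cycle control alterations. Compound-treated growth compared with vehicle.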

[4] = NCI Yeast Anticancer Drug Screen. Data for the rad50 strain (AID 155);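 further: 0% = growth of vehicle-only cultures of the same strain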; conditions: S. cerevisiae rad50 strain growth inhibition, hits give high values
Summary of the method: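 Inhibition values express reduced yeast growth in compound-treated cultures relative to vehicle-treated controls.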

[5] = NCI Yeast Anticancer Drug Screen. Data for the mec2-1 strain (AID 157); conditions: S. cerevisiae mec2-1 strain, hits give high values
Summary of the method: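 Strain: mec2-1 (DNA repair/cell cycle alteration). Compound exposure, then growth measured; inhibition expressed relative to vehicle.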

[6] = NCI Yeast Anticancer Drug Screen. Data for the rad14 strain (AID 159);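 further: 0% = growth of vehicle-treated control cultures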; conditions: S. cerevisiae rad14 strain growth inhibition, hits give high values
Summary of the method: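 A mutant yeast strain defective in DNA damage repair is treated with compound; inhibition of its growth is scored against untreated, vehicle-exposed cultures.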

[7] = NCI Yeast Anticancer Drug Screen. Data for the sgs1 mgt1 strain (AID 161);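 further: 0% = growth of cultures given vehicle only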; conditions: S. cerevisiae sgs1 mgt1 strain, hits give high values
Summary of the method: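 Mutant yeast exposed to compound; growth scored against vehicle-only wells.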

[8] = NCI Yeast Anticancer Drug Screen. Data for the CLN2oe strain (AID 163);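 further: 0% = growth of vehicle-only control cultures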; conditions: S. cerevisiae CLN2oe strain, hits give high values
Summary of the method: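 Growth of a genetically modified yeast strain is measured after compound exposure and compared with cultures given vehicle alone.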

[9] = NCI Yeast Anticancer Drug Screen. Data for the cln2 rad14 strain (AID 165);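 further: 0% = growth equal to vehicle treated cultures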; conditions: S. cerevisiae cln2 rad14 strain, hits give high values
Summary of the method: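 Compounds are applied to the cln2 rad14 yeast strain, and growth is then compared with that of vehicle-treated cultures to give inhibition.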

[10] = NCI Yeast Anticancer Drug Screen. Data for the bub3 strain (AID 167); conditions: S. cerevisiae bub3 mutant strain, hits give high values
Summary of the method: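 Steps: expose the mutant yeast strain to compound; grow alongside vehicle-treated cultures; measure growth; express inhibition against the vehicle cultures.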

[11] = NCI Yeast Anticancer Drug Screen. Data for the wt2 strain (AID 169);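 further: 0% = growth of vehicle-treated yeast cultures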; conditions: S. cerevisiae wt2 strain growth inhibition, hits give high values
Summary of the method: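 This strain belongs to a panel of yeast strains with defined genetic alterations in DNA damage repair or cell cycle control. Compounds are applied, and growth inhibition is measured against vehicle-treated cultures.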

[12] = NCI Yeast Anticancer Drug Screen. Data for the mlh1 strain (AID 171);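 further: 0% = growth of vehicle-treated control cultures of the same strain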; conditions: S. cerevisiae mlh1 strain growth inhibition, hits give high values
Summary of the method: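 Growth of the mutant yeast strain after compound exposure, expressed as inhibition relative to vehicle-only controls.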

[13] = NCI Yeast Anticancer Drug Screen. Data for the sgs1 strain (AID 173);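 further: 0% = growth of vehicle-only control cultures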; conditions: S. cerevisiae sgs1 mutant, hits give high values
Summary of the method: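 Growth of a yeast strain bearing a defined genetic alteration is measured after compound treatment. Inhibition is expressed relative to vehicle-only controls.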

[14] = NCI Yeast Anticancer Drug Screen. Data for the mlh1 rad18 strain (AID 175); conditions: S. cerevisiae mlh1 rad18 strain growth inhibition, hits give high values
Summary of the method: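 Read-out is yeast growth inhibition, calculated against vehicle-only controls. The compound was applied to a strain engineered with DNA damage repair alterations.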

[15] = NCI Yeast Anticancer Drug Screen. Data for the rad18 strain (AID 177); conditions: S. cerevisiae rad18 mutant growth inhibition, hits give high values
Summary of the method: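 Growth of the mutant yeast strain after compound exposure, normalised to vehicle-only cultures.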

[16] = NCI Yeast Anticancer Drug Screen. Data for the rad52 strain (AID 147);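 further: 0% = growth of vehicle-treated control cultures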; conditions: S. cerevisiae rad52 mutant growth inhibition, hits give high values
Summary of the method: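 Compounds are applied to a genetically defined yeast strain lacking normal DNA damage repair, and inhibition of growth is expressed relative to cultures given vehicle only.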

[17] = at 5.0 µM (retest, dose inferred, filed as 0.5)
[18] = at 50.0 µM (retest, dose inferred, filed as 5.0)

Measured: growth inhibition

Cc1cccc(N2CCN(C(=O)/C(=C/c3ccccc3)NC(=O)c3ccccc3)CC2)c1
inactive: [1]; at 1.2 µM -3% | [1]; at 3.7 µM -1% | [1]; at 11.0 µM -2% | [1]; at 33.0 µM 24% | [1]; at 100.0 µM 31% | [2]; at 1.2 µM 2% | [2]; at 3.7 µM 0% | [2]; at 11.0 µM 0% | [2]; at 33.0 µM 2% | [2]; at 100.0 µM -9% | [3]; at 1.2 µM -4% | [3]; at 3.7 µM -4% | [3]; at 11.0 µM 0% | [3]; at 33.0 µM 44% | [3]; at 100.0 µM 54% | [4]; at 1.2 µM -4% | [4]; at 3.7 µM -48% | [4]; [17] -1% | [4]; at 11.0 µM 29% | [4]; at 33.0 µM 59% | [4]; [18] 48% | [4]; at 50.0 µM 12.3% | [4]; at 100.0 µM 68% | [5]; at 1.2 µM -1% | [5]; at 3.7 µM 0% | [5]; [17] -3% | [5]; at 11.0 µM 8% | [5]; at 33.0 µM 36% | [5]; [18] -26% | [5]; at 50.0 µM 2.95% | [5]; at 100.0 µM 43% | [6]; at 1.2 µM -4% | [6]; at 3.7 µM -6% | [6]; at 11.0 µM 0% | [6]; at 33.0 µM 28% | [6]; at 100.0 µM 35% | [7]; [17] 0% | [7]; [18] 56% | [7]; at 50.0 µM -13.3% | [8]; at 1.2 µM -6% | [8]; at 3.7 µM -6% | [8]; at 11.0 µM 3% | [8]; at 33.0 µM 38% | [8]; at 100.0 µM 33% | [9]; [17] -5% | [9]; [18] 35% | [9]; at 50.0 µM -12.5% | [10]; at 1.2 µM -3% | [10]; at 3.7 µM -1% | [10]; [17] -41% | [10]; at 11.0 µM 5% | [10]; at 33.0 µM 41% | [10]; [18] 38% | [10]; at 50.0 µM 10.1% | [10]; at 100.0 µM 38% | [11]; at 1.2 µM -2% | [11]; at 3.7 µM 6% | [11]; at 11.0 µM 1% | [11]; at 33.0 µM 38% | [11]; at 100.0 µM 46% | [12]; at 1.2 µM -1% | [12]; at 3.7 µM -2% | [12]; at 11.0 µM 4% | [12]; at 33.0 µM 41% | [12]; at 100.0 µM 48% | [13]; at 1.2 µM -2% | [13]; at 3.7 µM 2% | [13]; at 11.0 µM 16% | [13]; at 33.0 µM 53% | [13]; at 100.0 µM 59% | [14]; [17] 1% | [14]; [18] 64% | [14]; at 50.0 µM 25.9% | [15]; at 1.2 µM -2% | [15]; at 3.7 µM 0% | [15]; at 11.0 µM 5% | [15]; at 33.0 µM 51%
active: [15]; at 100.0 µM 70%

OC(c1ccc(Br)cc1)(c1cccs1)C1CC1 (stereo unspecified)
inactive: [16]; at 1.2 µM 13% | [16]; at 3.7 µM 21% | [16]; at 11.0 µM 57% | [1]; at 1.2 µM -19% | [1]; at 3.7 µM 3% | [1]; at 11.0 µM 17% | [2]; at 1.2 µM 3% | [2]; at 3.7 µM 35% | [2]; at 11.0 µM 27% | [2]; at 33.0 µM 17% | [4]; at 1.2 µM 3% | [4]; at 3.7 µM 21% | [4]; [17] 57% | [4]; at 11.0 µM 56% | [5]; at 1.2 µM 18% | [5]; at 3.7 µM 22% | [5]; [17] 61% | [5]; at 11.0 µM 53% | [6]; at 1.2 µM 5% | [6]; at 3.7 µM 13% | [6]; at 11.0 µM 27% | [9]; [17] 45% | [10]; at 1.2 µM 38% | [10]; at 3.7 µM 48% | [10]; [17] 48% | [10]; at 11.0 µM 62% | [11]; at 1.2 µM -12% | [11]; at 3.7 µM 8% | [11]; at 11.0 µM 31% | [12]; at 1.2 µM -15% | [12]; at 3.7 µM 4% | [12]; at 11.0 µM 38% | [13]; at 1.2 µM 17% | [13]; at 3.7 µM 29% | [13]; at 11.0 µM 57% | [14]; [17] 46% | [15]; at 1.2 µM 1% | [15]; at 3.7 µM 24% | [15]; at 11.0 µM 54%
active: [16]; at 33.0 µM 92% | [16]; at 100.0 µM 87% | [1]; at 33.0 µM 97% | [1]; at 100.0 µM 96% | [2]; at 100.0 µM 91% | [4]; at 33.0 µM 94% | [4]; [18] 100% | [4]; at 50.0 µM 91.2% | [4]; at 100.0 µM 94% | [5]; at 33.0 µM 99% | [5]; [18] 100% | [5]; at 50.0 µM 93.2% | [5]; at 100.0 µM 97% | [6]; at 33.0 µM 97% | [6]; at 100.0 µM 97% | [9]; [18] 99% | [10]; at 33.0 µM 94% | [10]; [18] 100% | [10]; at 100.0 µM 93% | [11]; at 33.0 µM 97% | [11]; at 100.0 µM 96% | [12]; at 33.0 µM 96% | [12]; at 100.0 µM 95% | [13]; at 33.0 µM 95% | [13]; at 100.0 µM 95% | [14]; [18] 100% | [14]; at 50.0 µM 92% | [15]; at 33.0 µM 94% | [15]; at 100.0 µM 91%

COc1ccc(CCN2C(=O)C=CC2=O)cc1OC
active: [16]; at 11.0 µM 79% | [16]; at 33.0 µM 99% | [16]; at 100.0 µM 99% | [1]; at 33.0 µM 99% | [1]; at 100.0 µM 99% | [2]; at 11.0 µM 82% | [2]; at 33.0 µM 96% | [2]; at 100.0 µM 98% | [4]; at 33.0 µM 98% | [4]; at 50.0 µM 83.2% | [4]; at 100.0 µM 98% | [5]; at 11.0 µM 79% | [5]; at 33.0 µM 100% | [5]; at 50.0 µM 92.3%
inactive: [16]; at 1.2 µM 13% | [16]; at 3.7 µM 37% | [1]; at 1.2 µM -1% | [1]; at 3.7 µM 7% | [1]; at 11.0 µM 62% | [2]; at 1.2 µM 7% | [2]; at 3.7 µM 50% | [4]; at 1.2 µM 4% | [4]; at 3.7 µM 18% | [4]; [17] 27% | [4]; at 11.0 µM 67% | [4]; [18] 51% | [5]; at 1.2 µM 5% | [5]; at 3.7 µM 38% | [5]; [17] 43% | [5]; [18] 42%
